The source made the active and inactive calls. The calls were made as follows: active = hit-call score of the fitted dose curve at least 0.9, where 1 is the maximum; inactive = score below 0.9.
Assays:
[1] = APR_HepG2_CellLoss_24hr: Apredica 24-hour HepG2 Assay for Cell Loss (AID 2282908); settings: high-content imaging;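 as to AC50: fit in both directions so a hit may be cell loss or gain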
How it was run: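 Compounds were tested at 0.39–200 uM in duplicate with 0.5% v/v DMSO final. Cells were then fixed in 3.7% formaldehyde, Hoechst 33342 nuclei were imaged at 20x by HCS, and cell number was fitted bidirectionally against DMSO.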

[2] = APR_HepG2_MitoticArrest_24hr: Apredica 24-hour HepG2 Assay for Mitotic Arrest (AID 2282910); settings: high-content imaging, actives raise or lower the signal
How it was run: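 HepG2 cells, 24 h exposure at 0.39-200 uM (10 concentrations, duplicate, 0.5% DMSO). Fixed, stained for phospho-histone H3 with Hoechst; imaged by high-content microscopy, bidirectional fit versus DMSO.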

[3] = APR_HepG2_MitoMembPot_24hr: Apredica 24-hour HepG2 Assay for Mitochondrial Membrane Potential (AID 2282911); settings: imaging, actives raise or lower the signal
How it was run: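 Human hepatoma HepG2 cultures received ten compound concentrations up to 200 uM for 24 hr. Membrane-potential dye signal, captured by automated fluorescence microscopy, was scored for gain or loss against DMSO controls.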

[4] = APR_HepG2_MitoMass_24hr: Apredica 24-hour HepG2 Assay for Mitochondrial Mass (AID 2282912); settings: high-content imaging, actives raise or lower the signal
How it was run: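 Human HepG2 liver cells were exposed for 24 hr to compounds at 0.39–200 uM (duplicates, 0.5% v/v DMSO final). They were stained live with 250 nM MitoTracker Red CMXRos for 30 min, fixed in 3.7% formaldehyde, and imaged by HCS fluorescence; signals were fitted bidirectionally against DMSO.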

[5] = APR_HepG2_p53Act_24hr: Apredica 24-hour HepG2 Assay for p53 Activation (AID 2282913); settings: high-content imaging, actives raise or lower the signal
How it was run: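 Automated fluorescence imaging quantifies p53 immunostaining in HepG2 cells after a 24 hr exposure (0.39–200 uM, duplicate, 0.5% DMSO). Nuclei are located by Hoechst 33342 staining.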

[6] = APR_HepG2_CellLoss_72hr: Apredica 72-hour HepG2 Assay for Cell Loss (AID 2282915); settings: high-content imaging
How it was run: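 HepG2 cells exposed 72 h to compound at 0.39–200 uM (10 concentrations, duplicate) in 0.5% DMSO. Fixed with 3.7% formaldehyde and Hoechst 33342-stained. Imaged at 20x; nuclear count gives cell number, fitted bidirectionally versus DMSO.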

[7] = APR_HepG2_CellCycleArrest_24hr: Apredica 24-hour HepG2 Assay for Cell Cycle Arrest (AID 2282905); settings: imaging, actives raise or lower the signal;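 also: cell cycle arrest scored as ratio of 2N to 4N nuclear DNA content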
How it was run: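 HepG2 cells were exposed to compounds at 0.39–200 uM (ten concentrations, duplicate) in 0.5% v/v DMSO for 24 hr. After formaldehyde fixation and Triton permeabilization, Hoechst 33342-stained nuclei were imaged at 20x; DNA content was quantified, with bidirectional fitting against DMSO.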

[8] = APR_HepG2_NuclearSize_24hr: Apredica 24-hour HepG2 Assay for Nuclear Size (AID 2282907); settings: high-content imaging, actives raise or lower the signal
How it was run: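 HepG2 human liver cells were exposed for 24 hr to compounds at 0.39–200 uM (ten concentrations, duplicate) in 0.5% v/v DMSO. They were then formaldehyde-fixed, Triton-permeabilized and Hoechst 33342-stained, and nuclear diameter was imaged at 20x. Bidirectional fits were made against DMSO.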

[9] = APR_HepG2_MicrotubuleCSK_24hr: Apredica 24-hour HepG2 Assay for Microtubule CSK Stabilty (AID 2282909); settings: HepG2 microtubule cytoskeleton imaging, actives raise or lower the signal
Protocol: APR_HepG2_24hr is a cell-based, multiplexed-readout assay that uses HepG2, a human liver cell line, with measurements taken at 24 hours after chemical dosing in a 384-well plate.APR_HepG2_MicrotubuleCSK_24hr is one of 10 assay component(s) measured or calculated from the APR_HepG2_24hr assay. It is designed to make measurements of protein conformation, a form of conformation reporter, as detected with fluorescence intensity signals by HCS Fluorescent Imaging technology.Data from the assay component APR_HepG2_MicrotubuleCSK_24hr was analyzed into 1 assay endpoint. This assay endpoint, APR_HepG2_MicrotubuleCSK_24hr, was analyzed with bidirectional fitting relative to DMSO as the negative control and baseline of activity. Using a type of conformation reporter, measures of protein for gain or loss-of-signal activity can be used to understand the signaling at the cellular-level. Furthermore, this assay endpoint can be referred to as a primary readout, because this assay has produced multiple assay endpoints where this one serves a signaling function. To generalize the intended target to other relatable targets, this assay endpoint is annotated to the cell morphology intended target family, where the subfamily is cell conformation.
Cells were treated with dimethyl sulfoxide (DMSO) as a solvent control at a final concentration of 0.5% v/v or with compounds in DMSO with a resulting final DMSO concentration of 0.5% v/v. Compound treatment was done at concentrations of 0.39, 0.78, 1.56, 3.12, 6.24, 12.5, 25, 50, 100, and 200 uM in duplicate on each plate. Cells were treated with compounds for 1, 24, or 72 hr. Carbonyl […] m-chloro-phenylhydrazone (CCCP) and taxol were used as positive controls for mitochondrial function and cytoskeletal stability, respectively; DMSO served as the negative control for this experiment. Cells were fixed by the direct addition of 50 uL formaldehyde in Hank's Balanced Salt Solution (HBSS) to a final concentration of 3.7%. After incubation in the fixation medium for 30 min at room temperature (293-298 K), cells were rinsed twice with HBSS and treated with cell permeabilization buffer (16 uL of 0.5% Triton X-100) for 10 min at room temperature (293-298 K) before labeling. For mitochondrial membrane potential and mitochondrial measurements, pre-fixed cells were incubated with 50 uL of MitoTracker Red CMXRos (Invitrogen) at a concentration of 250 nM for 30 min before fixation. In the remaining cases, post-fixed cells were labeled by incubation with a multiplexed mixture of primary antibodies in HBSS for 60 min at room temperature (293-298 K) to detect immunoreactivity of c-Jun (1:500), phospho-histone H3 (1:100), phospho-histone H2A.x (1:200), p53 (1:400), alpha-tubulin (1:200) and Hoechst 33342 (2 ug/mL). Cells were labeled for multiplexed imaging on two separate plates: a) Hoechst 33342, MitoTracker Red, phospho-histone H3, and alpha-tubulin, and b) Hoechst 33342, phospho-histone H2A.x, and c-Jun. A final rinse with HBSS (50 uL) was performed before analysis. The primary and secondary antibodies for the proteins were phospho-histone H3 (rabbit anti-phospho-histone H3 and FITC-donkey anti-rabbit IgG), phospho-histone H2A.x (mouse anti-phospho-histone H2A.x and FITC-donkey anti-mouse IgG), c-Jun (rabbit anti-phospho-c-Jun and Cy3-donkey anti-rabbit IgG), p53 (sheep anti-p53 and Cy5-donkey anti-sheep IgG), alpha-tubulin (mouse anti-alpha-tubulin and Cy5-donkey anti-mouse IgG). These antibodies are available as the CellCiphr HepG2 assay kit (Millipore).Digital images of each well were captured using a Cellomics ArrayScan VTI (Thermo Scientific Cellomics) (0.8 NA objective, 0.63x optical coupler, and XF-93 filter set) at 20x magnification. The images were acquired using the autofocus feature of the ArrayScan instrument, which entails the following steps. First, the camera focuses on channel 1 (Hoechst 33342), where nuclei are identified. Second, a Z offset of 1 um is used for capturing mitochondria (MitoTracker Red). […]

[10] = APR_HepG2_CellCycleArrest_72hr: Apredica 72-hour HepG2 Assay for Cell Cycle Arrest (AID 2282914); settings: high-content imaging, actives raise or lower the signal
How it was run: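 Cell cycle arrest in HepG2 was scored from nuclear DNA content after 72 hr compound treatment (0.39–200 uM). Activity, either gain or loss, was fitted against the DMSO baseline.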

Measured: AC50

O=C(CCCN1CCC(O)(c2ccc(Cl)cc2)CC1)c1ccc(F)cc1
active: [1] 87.4 µM | [2] 34.5 µM | [4] 46 µM | [5] 98.3 µM | [6] 34.7 µM
inactive: [3]

O=C1NS(=O)(=O)c2ccccc21
not listed: [5]
inactive: all other assays above

CC(=O)Nc1ccc(O)cc1
inactive: [1] | [2] | [3] | [4] | [6]

CN(C)CCOC(c1ccccc1)c1ccccc1
active: [6] 90.8 µM
inactive: [1] | [2] | [3] | [4]

CN(Cc1cnc2nc(N)nc(N)c2n1)c1ccc(C(=O)N[C@@H](CCC(=O)O)C(=O)O)cc1
not listed: [5]
inactive: all other assays above

O=C(c1ccccc1)c1ccccc1
inactive: [1] | [2] | [3] | [4] | [5] | [6]

CS(=O)(=O)c1ccc([C@@H](CC2CCCC2)C(=O)Nc2cnccn2)cc1Cl
inactive: [1] | [2] | [3] | [4] | [5] | [6]

CCCCC=O
not listed: [5]
inactive: all other assays above

N=C(N)c1ccc(OCCCCCOc2ccc(C(=N)N)cc2)cc1
active: [1] 9.33 µM | [9] 32.6 µM | [2] 30 µM | [4] 30 µM | [10] 4.81 µM | [6] 24.2 µM
inactive: [7] | [8] | [3]

Cc1[nH]nc2c1N=C(c1ccccc1Cl)c1cc([N+](=O)[O-])ccc1N2
active: [7] 0.364 µM | [8] 0.512 µM | [1] 0.0391 µM | [3] 100 µM | [4] 1.09 µM | [10] 0.279 µM | [6] 1.49 µM
inactive: [9] | [2]

CCCCc1oc2ccccc2c1C(=O)c1cc(I)c(OCCN(CC)CC)c(I)c1
inactive: [3]
active: [1] 43.8 µM | [2] 15.7 µM | [4] 20.7 µM | [5] 33.5 µM | [6] 17.2 µM

CCCCCCCCCCCCCCC
not listed: [5]
inactive: all other assays above

OCC(CO)(CBr)CBr
not listed: [5]
inactive: all other assays above

CCCCC(CC)C(=O)O (stereo not given)
not listed: [5]
inactive: all other assays above

CCCCCCCCCCCCOS(=O)(=O)O
not listed: [5]
inactive: all other assays above
